# Source: PubChem BioAssay (NCATS)
# Results filed as inconclusive are left out. Active and inactive are the calls of the source. Calls follow the shape of the dose curve; as a rule, active = well fitted inhibition curve with a large enough effect; inconclusive = small, poorly fitted or top-dose-only effect; inactive = flat fitted curve, though single readings scatter.
# Tested on: MCC-26
# Test: qHTS assay to identify novel small-molecules to repurpose for Merkel cell carcinoma treatment (AID 1296009); also: nearly all actives have a fitted effect of over 60% in size
# Conditions: MCC and control cell lines, CellTiter-Glo viability, 72 h; series mostly up to 46 µM; activity change, negative = cytotoxicity: at the top concentration
# Excerpt: MCC is a rare and aggressive neuroendocrine skin cancer with limited treatment options. Approximately 80% of MCCs have the Merkel cell polyomavirus (MCPyV) DNA integrated into the host genome (virus-positive: VP-MCC) and viral oncogenes drive oncogenesis. The remaining MCCs are virus-negative (VN-MCC) and are caused by UV mutagenesis. To identify novel treatments for VP-MCC and/or VN-MCC we screened three VP-MCC cell lines (WAGA, MKL-1, MKL-2), three VN-MCC cell lines (MCC-13, MCC-26, UISO), and four immortalized, non-transformed control cell lines (HaCaT, HEK293T, CRL7250, NIH-3T3) against ~2,400 compounds in the NCGC Pharmaceutical Collection (NPC) and ~1,900 compounds in the Mechanism Interrogation PlatE (MiPE). Using cell viability as a readout (CellTiter-Glo assay) we found both overlapping and distinct drugs that can be repurposed for the treatment of VP-MCC and VN-MCC.
# A high-throughput screen was conducted in 1536-well white flat bottom plates (Corning) on a Kalypsys robotic system. Cell lines WAGA, MKL-1, MKL-2, MCC-13, MCC-26, UISO, HaCaT, HEK293T, CRL7250, and NIH-3T3 were screened against 2 small molecule annotated drug libraries NPC and MIPE in dose response (8 and 11 pt. respectively) measuring cell viability after 72 hours of incubation. […] A 1,536 pintool (Kalypsys) was used to transfer 23 nL of compound in DMSO to the 1,536-well assay plates. After 72 hr incubation at 37 degree celsius, 2.5 uL of CellTiter-Glo (Promega) was dispensed into each well using a BiorapTR. Plates were incubated at room temperature for 10 min, transferred to a ViewLux (PerkinElmer) and the luminescence was recorded using an exposure time of 2 seconds. Relative luminescence units (RLUs) were normalized to in-plate controls (no cells as a positive (cytotoxicity) control, DMSO as negative control) and the normalized data was processed using NCATS in-house software.
# % is scaled to controls: 0 for no effect and ±100 for the full control effect; potency is read from the fitted curve at half-maximal effect.
Compound,"activity change, negative = cytotoxicity",Potency
CCCCCCCCCCCCCCCC(=O)NCCO,-3.29% (inactive),–
C[C@]12CC[C@@H]3c4ccc(O)cc4CC[C@H]3[C@@H]1CC[C@@H]2OC(=O)CCC1CCCC1,7.51% (inactive),–
CCCOC(=O)c1ccccc1,8.71% (inactive),–
CCCCC(CC)COC(=O)c1ccccc1O (stereo not given),6.46% (inactive),–
Cc1ccc(C(C)C)cc2c(C)ccc1-2,15.7% (inactive),–
C/C(=C(\CCOP(=O)(O)O)SC(=O)c1ccccc1)N(C=O)Cc1cnc(C)nc1N,20.3% [at 4.84 µM] (inactive),–
CC(C)(O)c1ccccc1CC[C@@H](SCC1(CC(=O)O)CC1)c1cccc(/C=C/c2ccc3ccc(Cl)cc3n2)c1,5% (inactive),–
NC1CCN(c2cccc(Cl)n2)CC1,8.5% (inactive),–
O=C(O)c1ccccc1O,8.27% (inactive),–
CCN(CC)C(C)CN1c2ccccc2Sc2ccccc21 (stereo not given),2.83% (inactive),–
COc1ccc2cc1Oc1ccc(cc1)C[C@H]1c3c(cc4c(c3Oc3cc5c(cc3OC)CCN(C)[C@@H]5C2)OCO4)CCN1C,-12.8% (inactive),–
CC(=O)c1ccc2c(c1)N(CCCN(C)C)c1ccccc1S2,-8.74% (inactive),–
Cc1ncc([N+](=O)[O-])n1CC(O)CCl (stereo not given),-2.92% (inactive),–
OCCN1CCN(CCCN2c3ccccc3Sc3ccc(Cl)cc32)CC1,–,26.6 µM (active)
Cc1cccc(C)c1NC(=O)CN(CC(=O)O)CC(=O)O,10.1% (inactive),–
NS(=O)(=O)c1cc2c(cc1C(F)(F)F)NC(Cc1ccccc1)NS2(=O)=O (stereo not given),13.3% (inactive),–
COc1ccccc1O,9.17% [at 92.7 µM] (inactive),–
Cc1ccc2nc(N)[nH]c(=O)c2c1Sc1ccncc1,-10.5% (inactive),–
CC1=C(C/C=C(\C)CCC[C@H](C)CCC[C@H](C)CCCC(C)C)C(=O)c2ccccc2C1=O,2.37% (inactive),–
CCN(CC)C(=O)Nc1ccc(OCC(O)CNC(C)(C)C)c(C(C)=O)c1 (stereo not given),15.8% (inactive),–

Compound,"activity change, negative = cytotoxicity",Potency
CC/C=C(\C(=O)N[C@@H]1C(=O)N2C(C(=O)OCOC(=O)C(C)(C)C)=C(COC(N)=O)CS[C@H]12)c1csc(N)n1,–,inactive
CC(C)(C)NCC(O)COc1ccc(NC(=O)NC2CCCCC2)cc1 (stereo not given),10.5% (inactive),–
CCC(=O)Nc1ccc(O)cc1,8.1% (inactive),–
CC(C)(C)C(=O)NCCCC(=O)O,12.5% (inactive),–
OCC(CO)N[C@H]1C[C@](O)(CO)[C@@H](O)[C@H](O)[C@H]1O,3.17% (inactive),–
O=C(O)CN1C(=O)c2cccc3cccc(c23)C1=O,10.2% (inactive),–
Oc1ccc(C(O)CNCCCCCCNCC(O)c2ccc(O)c(O)c2)cc1O (stereo not given),0.582% (inactive),–
CN(C)CCCO[C@@H]1[C@H]2OC(C)(C)O[C@H]2O[C@@H]1C(O)CO (stereo not given in full),9.06% (inactive),–
[O-][n+]1cccc(CO)c1,10.8% (inactive),–
Nc1ccc(S(=O)(=O)Nc2ccc(Cl)nn2)cc1,0.546% (inactive),–
CCN(CC)CCNC(C(=O)OCCC(C)C)c1ccccc1 (stereo not given),8.97% (inactive),–
C[C@H](NC(CCc1ccccc1)C(=O)O)C(=O)N1CCC[C@H]1C(=O)O (stereo not given in full),7.71% (inactive),–
NC(=O)N/N=C/c1ccc([N+](=O)[O-])o1,–,inactive
OCc1cc(C(O)CNCCCCCCOCCCCc2ccccc2)ccc1O (stereo not given),-11.2% (inactive),–
CC(COc1ccccc1)NC(C)C(O)c1ccc(O)cc1 (stereo not given),12.6% (inactive),–
N[C@@H](CSSC[C@H](N)C(=O)O)C(=O)O,1% [at 0.597 µM] (inactive),–
CC[C@@]1(c2ccccc2)NC(=O)N(C)C1=O,9.19% (inactive),–
c1ccc2c(CC3=NCCN3)cccc2c1,1.19% (inactive),–
C[C@H]1O[C@@H](n2cc(F)c(=O)[nH]c2=O)[C@H](O)[C@@H]1O,-3.12% (inactive),–
O=C(O)[C@H](O)c1ccccc1,8.24% (inactive),–
